Values joined by “and” are separate entries in the source; they are usually repeats but may differ in a detail not shown here. Equal entries are not always repeated. Records with an inconclusive call do not appear. A call without a number means that no potency is given here. The source holds several records for some structures; these can differ, active in one and inactive in another. Active and inactive are the calls of the source. Unless noted, the call rests on the fitted dose curve; in most records, active means well fitted curve in the direction sought with a large enough effect in the repeat runs; inconclusive means weak or mixed curves; inactive means no such curve, though single readings can be large; an effect the other way counts as inactive or inconclusive.
Tests used:
[1] = target: Thyrotropin-releasing hormone receptor (Homo sapiens) (UniProt P34981); assay: qHTS assay to identify small molecule agonists of the thyrotropin-releasing hormone receptor (TRHR) signaling pathway (AID 1346891; calls by dose curve;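 further: HEK293 cells expressing TRHR with calcium dye readout; series mostly up to about 58 µM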)
Outline: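 Kinetic fluorescence (3 min, 1 s intervals) reported intracellular calcium after compound transfer onto TRHR-Hek293 cells pre-loaded with dye for 2 h at 37 °C.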

[2] = Human pregnane X receptor (PXR) small molecule agonists, qHTS cell viability counter screen (AID 1346977); further: nearly all actives have a fitted effect of over 50% in size; further: potency means the concentration at half of the fitted maximal effect
Outline: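 HepG2 cells stably carrying the PXR-Luc reporter are cultured with 5% charcoal-stripped FBS and treated with compounds for 24hr. CellTiter-Fluor is added at 23hr and fluorescence is read after 1hr.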

[3] = Caspase-3/7 induction in HepG2 cells by small molecules, qHTS assay (AID 1346978); further: nearly all actives have a fitted effect of over 15% in size; further: potency means the concentration at half of the fitted maximal effect
Outline: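 Caspase-3/7 induction was measured by Caspase-Glo 3/7 luminescence (30 min, room temperature) after a 17 hr compound exposure of wild-type HepG2 cells seeded at 2,000 per well and pre-incubated 5 hr.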

[4] = Caspase-3/7 induction in CHO-K1 cells by small molecules, qHTS cell viability counter screen (AID 1346979); further: nearly all actives have a fitted effect of over 35% in size; further: potency means the concentration at half of the fitted maximal effect
Outline: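 Seeding: 1,500 CHO-K1 cells/well. Rest: 5hr, 37C. Treatment: compounds in DMSO, 16hr. Read: CellTiter-Fluor, 1hr, fluorescence.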

[5] = Caspase-3/7 induction in CHO-K1 cells by small molecules, qHTS assay (AID 1346980); further: nearly all actives have a fitted effect of over 15% in size; further: potency means the concentration at half of the fitted maximal effect
Outline: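 Luminescent Caspase-Glo 3/7 read (30min, room temperature) quantified apoptosis induction. Cells were wild-type CHO-K1, treated with compound for 17hr at 37 C and 5% CO2.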

[6] = Caspase-3/7 induction in HepG2 cells by small molecules, qHTS cell viability counter screen (AID 1346981); further: nearly all actives have a fitted effect of over 30% in size; further: potency means the concentration at half of the fitted maximal effect
Outline: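 Wild-type HepG2 cells, 2,000/well, settled 5 hr at 37 C, 5% CO2 before compound addition. Viability read by CellTiter-Fluor fluorescence, reagent added after 16 hr compound exposure, then 1 hr at 37C, in the same wells as the caspase read.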

[7] = target: Nuclear receptor subfamily 1 group I member 2 (Homo sapiens) (UniProt O75469); assay: Human pregnane X receptor (PXR) small molecule agonists, qHTS assay (AID 1346982); further: nearly all actives have a fitted effect of over 35% in size; further: potency means the concentration at half of the fitted maximal effect
Outline: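 PXR-Luc HepG2 reporter cells (CYP3A4-driven luciferase) in 5% charcoal-stripped FBS medium, plated 5 h before compound addition, then treated 24 h at 37C. Luciferase read by ONE-Glo luminescence after 30 min at room temperature.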

[8] = target: Nuclear receptor subfamily 1 group I member 2 (Rattus norvegicus) (UniProt Q9R1A7); assay: Rat pregnane X receptor (rPXR) activation by small molecules, qHTS assay (AID 1346983); conditions: rPXR luciferase reporter cells, One-Glo luminescence, 24 h; max activation: stronger effect = higher value; further: nearly all actives have a fitted effect of over 20% in size; further: potency means the concentration at half of the fitted maximal effect
Outline: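 Luminescent readout (One-Glo luciferase, 30 min room temperature) followed 24 hr compound treatment at 37 C of rPXR cells plated 2,000 per well and preincubated 5hr; qHTS format with compounds delivered in DMSO.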

[9] = target: Nuclear receptor subfamily 1 group I member 2 (Homo sapiens) (UniProt O75469); assay: CYP3A4 induction through human pregnane X receptor (PXR) by small molecules, qHTS assay (AID 1346984); further: nearly all actives have a fitted effect of over 40% in size
Outline: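 DPX-2 HepG2 cells carrying a PXR response element and CYP3A4-promoter luciferase construct, treated with compounds 24 hr at 37C. Then P450-Glo CYP3A4 Luciferin-IPA substrate (3uM final) for 3 hr at 37C, One-Glo added, luminescence read.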

[10] = target: Nuclear receptor subfamily 1 group I member 2 (Homo sapiens) (UniProt O75469); assay: Human pregnane X receptor (PXR) activation by small molecules, qHTS assay (AID 1346985); further: nearly all actives have a fitted effect of over 40% in size
Outline: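 DPX-2 cells (HepG2 co-transfected with a PXR response element and a CYP3A4-promoter luciferase construct) were seeded at 2,000 per well, rested 5 hr at 37C, then exposed to DMSO-dissolved compounds for 24 hr. Activation was read as luciferase luminescence.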

[11] = target: Cytochrome P450 2D6 (Homo sapiens) (UniProt P10635); assay: Cytochrome P450 Family 2 Subfamily D Member 6 (CYP2D6) small molecule antagonists: luciferase reporter qHTS assay (AID 1671196); further: nearly all actives have a fitted effect of over 50% in size; further: potency means the concentration at half of the fitted maximal effect
Outline: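 Cell-free P450-Glo system: CYP2D6 with proluciferin substrate was pre-incubated with compound for 10 min, then reacted with NADPH regeneration for 1 h at room temperature. Luciferin product was detected after 20 min, and data were reported as relative luminescence units.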

[12] = target: Cytochrome P450 2C19 (Homo sapiens) (UniProt P33261); assay: Cytochrome P450 Family 2 Subfamily C Member 19 (CYP2C19) small molecule antagonists: luciferase reporter qHTS assay (AID 1671197); further: nearly all actives have a fitted effect of over 65% in size; further: potency means the concentration at half of the fitted maximal effect
Outline: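 Quantitative high-throughput screen of the Tox21 library using CYP2C19 with proluciferin substrate. Reaction: NADPH regeneration, 37C, 1 h, after 10 min compound preincubation at room temperature. Readout: luminescence.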

[13] = target: Cytochrome P450 1A2 (Homo sapiens) (UniProt P05177); assay: Cytochrome P450 Family 1 Subfamily A Member 2 (CYP1A2) small molecule antagonists: luciferase reporter qHTS assay (AID 1671199); further: nearly all actives have a fitted effect of over 50% in size; further: potency means the concentration at half of the fitted maximal effect
Outline: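 P450-Glo CYP1A2 enzyme–proluciferin substrate mix with compound 10 min at room temperature, then NADPH regeneration 1 h at room temperature. Luciferin detection reagent added, luminescence read after 20 min; furafylline positive control.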

[14] = target: Cytochrome P450 3A4 (Homo sapiens) (UniProt P08684); assay: Cytochrome P450 Family 3 Subfamily A Member 4 (CYP3A4) small molecule antagonists: luciferase reporter qHTS assay (AID 1671201); further: series mostly up to about 120 µM; nearly all actives have a fitted effect of over 50% in size
Outline: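 Enzyme and proluciferin substrate are mixed with test chemicals for 10 min, then NADPH regeneration system drives turnover for 1 h at room temperature. A detection reagent halts the reaction; luminescence after 20 min gives relative activity.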

[15] = target: Cytochrome P450 2C9 (Homo sapiens) (UniProt P11712); assay: Cytochrome P450 Family 2 Subfamily C Member 9 (CYP2C9) small molecule antagonists: luciferase reporter qHTS assay (AID 1671198); further: nearly all actives have a fitted effect of over 50% in size; further: potency means the concentration at half of the fitted maximal effect
Outline: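 Enzyme-substrate mix preincubated with compound 10 min at room temperature; reaction started with NADPH regeneration solution, 1 h 37C. Luminescent luciferin product read after 20 min detection reagent.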

[16] = target: Voltage-gated inwardly rectifying potassium channel KCNH2 (Homo sapiens) (UniProt Q12809); assay: Human Ether-a-go-go-Related Gene (hERG) channel small molecule antagonists: fluorescence cell-based qHTS assay (AID 1671200); further: nearly all actives have a fitted effect of over 50% in size; further: potency means the concentration at half of the fitted maximal effect
Outline: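 First, 1000 cells per well are seeded and cultured overnight at 37 C. Next, FluxOR II dye is loaded for 1 h at room temperature, protected from light. After 10 more minutes, stimulus is added and fluorescence is read.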

Nuclear receptor subfamily 1 group I member 2 (Rattus norvegicus), sequence (Q9R1A7 whole entry, looked up): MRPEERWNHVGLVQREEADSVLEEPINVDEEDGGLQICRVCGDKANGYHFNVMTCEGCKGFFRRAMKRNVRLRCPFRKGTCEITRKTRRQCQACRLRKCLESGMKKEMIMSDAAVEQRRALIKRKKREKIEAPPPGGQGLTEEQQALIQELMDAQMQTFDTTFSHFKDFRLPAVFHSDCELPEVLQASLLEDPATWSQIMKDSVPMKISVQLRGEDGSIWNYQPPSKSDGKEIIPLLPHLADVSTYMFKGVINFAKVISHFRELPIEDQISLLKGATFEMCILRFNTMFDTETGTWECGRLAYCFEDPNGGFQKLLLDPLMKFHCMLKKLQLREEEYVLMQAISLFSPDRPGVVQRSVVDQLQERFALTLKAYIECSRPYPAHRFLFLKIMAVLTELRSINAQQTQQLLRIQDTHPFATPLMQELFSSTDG
Voltage-gated inwardly rectifying potassium channel KCNH2 (Homo sapiens), sequence (Q12809 whole entry, looked up): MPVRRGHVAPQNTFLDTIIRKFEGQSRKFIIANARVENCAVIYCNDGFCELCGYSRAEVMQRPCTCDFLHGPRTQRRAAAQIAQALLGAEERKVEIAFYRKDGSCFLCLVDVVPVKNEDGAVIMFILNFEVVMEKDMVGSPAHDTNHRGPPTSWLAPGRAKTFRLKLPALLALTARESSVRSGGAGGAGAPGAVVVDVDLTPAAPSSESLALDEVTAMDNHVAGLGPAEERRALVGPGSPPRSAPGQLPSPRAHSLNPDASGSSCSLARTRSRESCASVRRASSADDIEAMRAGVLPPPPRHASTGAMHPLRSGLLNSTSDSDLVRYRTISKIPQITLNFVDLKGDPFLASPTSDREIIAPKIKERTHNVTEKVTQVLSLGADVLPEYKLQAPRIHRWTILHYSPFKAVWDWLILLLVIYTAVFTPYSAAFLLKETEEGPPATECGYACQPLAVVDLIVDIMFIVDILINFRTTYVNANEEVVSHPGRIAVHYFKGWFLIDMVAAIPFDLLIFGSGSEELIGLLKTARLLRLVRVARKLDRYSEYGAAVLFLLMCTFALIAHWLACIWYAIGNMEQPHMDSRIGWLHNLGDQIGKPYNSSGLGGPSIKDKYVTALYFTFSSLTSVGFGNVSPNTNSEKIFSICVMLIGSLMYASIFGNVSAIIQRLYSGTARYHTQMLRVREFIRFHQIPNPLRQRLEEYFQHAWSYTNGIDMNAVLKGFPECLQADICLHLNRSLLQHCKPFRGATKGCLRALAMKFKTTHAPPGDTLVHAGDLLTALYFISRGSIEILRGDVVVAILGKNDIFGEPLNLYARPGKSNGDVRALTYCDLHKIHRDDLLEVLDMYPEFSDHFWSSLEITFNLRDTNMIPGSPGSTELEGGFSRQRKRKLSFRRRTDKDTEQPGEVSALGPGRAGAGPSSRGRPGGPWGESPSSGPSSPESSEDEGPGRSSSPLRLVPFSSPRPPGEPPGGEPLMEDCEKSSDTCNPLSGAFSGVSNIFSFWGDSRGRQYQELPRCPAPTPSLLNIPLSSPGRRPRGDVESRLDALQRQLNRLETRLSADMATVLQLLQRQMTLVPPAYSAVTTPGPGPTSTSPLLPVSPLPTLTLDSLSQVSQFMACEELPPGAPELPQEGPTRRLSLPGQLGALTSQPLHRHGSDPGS
Cytochrome P450 1A2 (Homo sapiens), sequence (P05177 whole entry, looked up): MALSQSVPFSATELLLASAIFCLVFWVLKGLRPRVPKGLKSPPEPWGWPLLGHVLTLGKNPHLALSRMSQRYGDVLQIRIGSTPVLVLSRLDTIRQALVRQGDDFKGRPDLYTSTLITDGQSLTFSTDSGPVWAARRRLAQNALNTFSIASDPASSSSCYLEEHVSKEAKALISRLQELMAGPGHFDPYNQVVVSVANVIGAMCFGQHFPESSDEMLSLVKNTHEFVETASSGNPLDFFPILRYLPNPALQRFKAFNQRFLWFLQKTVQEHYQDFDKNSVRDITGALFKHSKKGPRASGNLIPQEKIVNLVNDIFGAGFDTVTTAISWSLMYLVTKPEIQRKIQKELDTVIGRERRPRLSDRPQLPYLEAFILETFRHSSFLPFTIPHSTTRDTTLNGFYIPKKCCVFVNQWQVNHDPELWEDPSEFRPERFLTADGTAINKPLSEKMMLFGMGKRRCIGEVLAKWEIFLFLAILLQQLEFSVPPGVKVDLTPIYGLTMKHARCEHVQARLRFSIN
Cytochrome P450 3A4 (Homo sapiens), sequence (P08684 whole entry, looked up): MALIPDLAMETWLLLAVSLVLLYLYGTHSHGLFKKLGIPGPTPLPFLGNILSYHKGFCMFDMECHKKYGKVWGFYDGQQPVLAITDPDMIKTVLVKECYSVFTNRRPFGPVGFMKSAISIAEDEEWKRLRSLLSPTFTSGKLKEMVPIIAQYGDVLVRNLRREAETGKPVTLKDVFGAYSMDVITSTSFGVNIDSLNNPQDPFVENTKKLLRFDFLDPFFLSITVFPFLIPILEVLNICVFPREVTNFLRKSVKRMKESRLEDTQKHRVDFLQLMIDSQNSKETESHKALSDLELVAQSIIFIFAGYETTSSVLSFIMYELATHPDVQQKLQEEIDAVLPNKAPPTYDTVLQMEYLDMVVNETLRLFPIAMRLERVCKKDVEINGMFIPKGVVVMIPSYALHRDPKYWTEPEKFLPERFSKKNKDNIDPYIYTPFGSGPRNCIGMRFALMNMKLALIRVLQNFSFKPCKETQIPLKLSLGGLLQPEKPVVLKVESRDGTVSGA
Thyrotropin-releasing hormone receptor (Homo sapiens), sequence (P34981 whole entry, looked up): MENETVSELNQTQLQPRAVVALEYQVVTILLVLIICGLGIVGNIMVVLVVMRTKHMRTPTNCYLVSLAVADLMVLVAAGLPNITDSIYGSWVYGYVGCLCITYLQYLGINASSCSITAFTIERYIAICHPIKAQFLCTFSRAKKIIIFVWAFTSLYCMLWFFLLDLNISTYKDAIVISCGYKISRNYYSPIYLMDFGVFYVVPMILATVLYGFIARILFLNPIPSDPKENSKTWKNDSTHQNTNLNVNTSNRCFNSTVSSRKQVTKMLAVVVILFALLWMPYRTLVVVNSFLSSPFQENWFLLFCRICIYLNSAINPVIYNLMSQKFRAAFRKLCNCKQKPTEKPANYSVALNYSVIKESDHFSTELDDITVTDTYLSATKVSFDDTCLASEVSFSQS
Cytochrome P450 2C9 (Homo sapiens), sequence (P11712 whole entry, looked up): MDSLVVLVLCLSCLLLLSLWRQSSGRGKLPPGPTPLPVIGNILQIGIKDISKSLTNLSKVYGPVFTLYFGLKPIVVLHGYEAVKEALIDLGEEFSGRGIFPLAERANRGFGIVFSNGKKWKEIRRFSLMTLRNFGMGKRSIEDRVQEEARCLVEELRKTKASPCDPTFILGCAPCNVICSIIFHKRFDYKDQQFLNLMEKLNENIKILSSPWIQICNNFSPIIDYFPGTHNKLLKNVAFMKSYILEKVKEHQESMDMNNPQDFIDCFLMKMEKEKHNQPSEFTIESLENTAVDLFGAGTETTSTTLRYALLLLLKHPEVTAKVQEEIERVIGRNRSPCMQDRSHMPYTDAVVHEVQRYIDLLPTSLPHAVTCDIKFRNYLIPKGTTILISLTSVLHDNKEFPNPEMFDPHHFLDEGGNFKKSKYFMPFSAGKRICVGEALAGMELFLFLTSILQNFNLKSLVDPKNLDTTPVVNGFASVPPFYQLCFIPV
Nuclear receptor subfamily 1 group I member 2 (Homo sapiens), sequence (O75469 whole entry, looked up): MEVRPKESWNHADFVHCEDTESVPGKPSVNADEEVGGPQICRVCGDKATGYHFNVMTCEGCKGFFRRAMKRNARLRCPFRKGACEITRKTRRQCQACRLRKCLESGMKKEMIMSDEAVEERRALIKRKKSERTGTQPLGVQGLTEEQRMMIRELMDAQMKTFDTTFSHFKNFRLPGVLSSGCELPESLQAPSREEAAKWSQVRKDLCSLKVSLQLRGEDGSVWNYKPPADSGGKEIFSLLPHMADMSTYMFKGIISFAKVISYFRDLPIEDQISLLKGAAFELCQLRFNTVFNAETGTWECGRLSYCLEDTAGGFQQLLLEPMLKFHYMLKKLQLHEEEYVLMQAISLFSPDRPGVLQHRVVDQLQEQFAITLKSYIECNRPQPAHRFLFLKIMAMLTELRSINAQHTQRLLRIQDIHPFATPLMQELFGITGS
Cytochrome P450 2C19 (Homo sapiens), sequence (P33261 whole entry, looked up): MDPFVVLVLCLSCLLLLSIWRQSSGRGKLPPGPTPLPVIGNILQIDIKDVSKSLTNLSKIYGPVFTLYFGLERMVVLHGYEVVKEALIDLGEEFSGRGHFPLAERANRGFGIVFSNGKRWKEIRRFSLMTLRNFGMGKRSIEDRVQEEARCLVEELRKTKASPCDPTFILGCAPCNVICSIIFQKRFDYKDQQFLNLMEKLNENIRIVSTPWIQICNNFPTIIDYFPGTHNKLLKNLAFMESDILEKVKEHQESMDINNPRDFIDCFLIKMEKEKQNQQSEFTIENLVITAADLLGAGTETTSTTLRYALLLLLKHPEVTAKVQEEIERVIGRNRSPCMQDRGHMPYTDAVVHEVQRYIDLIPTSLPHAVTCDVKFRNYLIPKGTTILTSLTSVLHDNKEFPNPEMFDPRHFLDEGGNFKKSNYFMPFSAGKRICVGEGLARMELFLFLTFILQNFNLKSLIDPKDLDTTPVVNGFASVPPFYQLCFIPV
Cytochrome P450 2D6 (Homo sapiens), sequence (P10635 whole entry, looked up): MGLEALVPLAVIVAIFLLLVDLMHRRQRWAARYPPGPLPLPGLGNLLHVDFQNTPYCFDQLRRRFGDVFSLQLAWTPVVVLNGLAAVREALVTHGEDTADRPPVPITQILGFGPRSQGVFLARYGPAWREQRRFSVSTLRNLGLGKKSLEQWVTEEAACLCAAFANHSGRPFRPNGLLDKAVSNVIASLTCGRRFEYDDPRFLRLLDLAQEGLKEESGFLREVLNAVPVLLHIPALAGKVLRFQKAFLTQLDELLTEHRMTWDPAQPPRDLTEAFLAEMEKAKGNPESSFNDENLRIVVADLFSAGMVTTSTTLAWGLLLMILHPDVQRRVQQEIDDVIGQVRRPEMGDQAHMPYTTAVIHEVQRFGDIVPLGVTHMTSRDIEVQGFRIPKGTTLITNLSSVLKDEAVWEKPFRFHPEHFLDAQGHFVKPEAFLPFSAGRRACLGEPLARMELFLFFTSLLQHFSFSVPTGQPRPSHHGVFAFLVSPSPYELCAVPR

| SMILES | Potency [1] | Potency [2] | Potency [3] | Potency [4] | Potency [5] | Potency [6] | Potency [7] | Potency [8] | Potency [9] | Potency [10] | Potency [11] | Potency [12] | Potency [13] | Potency [14] | Potency [15] | Potency [16] | max activation [8] |
| --- | --- | --- | --- | --- | --- | --- | --- | --- | --- | --- | --- | --- | --- | --- | --- | --- | --- |
| C[C@@H]1CC(=O)NN=C1c1ccc(NN=C(C#N)C#N)cc1 | inactive | 16.8 µM (active) and 21.1 µM (active) | 29.8 µM (active) | 11.9 µM (active) | inactive and 13.3 µM (active) | 18.8 µM (active) and 23.7 µM (active) | 11.9 µM (active) and 21.1 µM (active) | 14.1 µM (active) | inactive | inactive | inactive | 17.4 µM (active) | inactive | inactive | – | – | – |
| CC(=O)NC1(c2cccc(F)c2)CCN(CC[C@@]2(c3ccc(Cl)c(Cl)c3)CN(c3ccccc3)C(=O)CO2)CC1 | inactive | 34.5 µM (active) | 48.7 µM (active) | 34.5 µM (active) | 48.7 µM (active) | 48.7 µM (active) | 19.4 µM (active) | – | – | – | 28.3 µM (active) | 6.34 µM (active) | inactive | inactive | 8.96 µM (active) | 13.8 µM (active) | – |
| CC1=C(Br)C(=O)C(Br)=C/C1=C(/c1ccccc1S(=O)(=O)O)c1cc(Br)c(O)c(Br)c1C | inactive | 20.8 µM (active) | inactive | 18.6 µM (active) | inactive | 37 µM (active) | inactive | – | – | – | 21.6 µM (active) | 27.2 µM (active) | 19.2 µM (active) | – | 15.3 µM (active) | inactive | – |
| Nc1ccc(N=Nc2ccccc2)c(N)c1 | inactive | 33.6 µM (active) | inactive | 59.8 µM (active) | inactive | 53.3 µM (active) | 1.69 µM (active) | – | – | – | 2.2 µM (active) | 24.7 µM (active) | 7.8 µM (active) | – | 31 µM (active) | 17 µM (active) | – |
| C[C@@H](O)[C@H]1C(=O)N2C(C(=O)O)=C([C@H]3CCCO3)S[C@H]12 | inactive | inactive | inactive | inactive | inactive | inactive | inactive | – | inactive | inactive | inactive | inactive | inactive | – | inactive | inactive | -4.46% (inactive) |
| CN1C(=O)OC(C)(C)C1=O | inactive | inactive | inactive | inactive | inactive | inactive | 37.9 µM (active) | – | inactive | inactive | inactive | inactive | – | inactive | – | inactive | -2.55% (inactive) |
| CCOC(=O)c1ccc(C#Cc2ccc3c(c2)C(C)(C)CCS3)nc1 | inactive | inactive | inactive | inactive | inactive | inactive | 33.5 µM (active) | 10 µM (active) | inactive | inactive | inactive | inactive | inactive | – | – | – | – |
| CCN(CC)CCNC(=O)COc1ccc(OC)cc1 | inactive | inactive | inactive | inactive | inactive | inactive | inactive | – | inactive | inactive | 13.8 µM (active) | – | inactive | inactive | inactive | inactive | 6.52% (inactive) |

Source: PubChem BioAssay (Tox21)
